# From PubChem BioAssay (NCATS)
# Records with an inconclusive call do not appear. Unmarked numbers belong to inactive results. Active and inactive are the calls of the source. The call rests on the fitted dose curve; in most records, active means well fitted inhibition curve with a large enough effect; inconclusive means small, poorly fitted or top-dose-only effect; inactive means flat fitted curve, though single readings scatter.
# System: CP203
# Assay: qHTS profiling for inhibitors of Plasmodium falciparum proliferation (AID 504749); further: nearly all actives have a fitted effect of over 60% in size;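 on activity, negative = inhibition: 0% = DMSO vehicle and full inhibition = artemisinin control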
# Settings: P. falciparum in erythrocytes, SYBR Green DNA, 72 h; series mostly up to 28.7 µM; activity, negative = inhibition: at the top concentration
# Text: NIH National Institute of Allergy and Infectious Diseases [NIAID] NIH Chemical Genomics Center [NCGC] MLPCN Grant: None Assay Provider: Xinzhuan Su, NIAID NCGC Assay Overview: Plasmodium falciparum is a virulent malarial parasite that kills 1-2 million people worldwide each year. Transmitted by mosquitoes, the sporozoite form of the parasite enters the blood stream to infect hepatocytes, where they become merozoites that infect red blood cells (erythrocytes). Within erythrocytes, merozoites begin a […] cycle of growth and division, after which the parasite is released to infect new red blood cells. Gametocytes, which form within erythrocytes as well, circulate in the bloodstream and are ingested by the mosquito, thereby completing the life cycle. To profile malarial isolates for differential chemical responses and to identify inhibitors of malarial growth, an assay that measures P. falciparum growth and replication within erythrocytes was employed. This assay uses a DNA binding fluorescent dye (SYBR Green) to detect parasite DNA following cell lysis. Because mature erythrocytes lack DNA, only Plasmodium-derived DNA is detected.
# NCGC Assay Protocol Summary: The SYBR Green viability assay was adapted from a method described previously (Plouffe et al., 2008). For screening 3 ul culture medium was dispensed into 1536 well black clear bottom plates (Aurora Biotechnologies) using a Multidrop Combi (Thermo Fisher Scientific Inc.), 23 nL compounds in DMSO were added by a pin tool (Kalypsys), and 5 ul of erythrocytes infected with P. falciparum (0.3% parasitemia, 2.5% hematocrit final concentration) were added. The plates were incubated at 37 C in a humidified incubator in 5% CO2 for 72 h, and 2 ul lysis buffer (20 mM Tris HCl, 10 mM EDTA, 0.16% saponin, 1.6% triton X, 10X SYBR Green I supplied as 10,000X […] by Invitrogen) was added to each well. The plates were mixed for 25 sec with gentle shaking and incubated overnight at room temperature in the dark. The following morning, fluorescence intensity at 485(14) nm excitation and 535(25) nm emission wavelengths was measured on an EnVision (Perkin Elmer) plate reader. Plate reads were normalized relative to the control inhibitor (0.29 uM artemisinin) and vehicle (DMSO) wells present on each plate and then corrected by an algorithm using vehicle-only control plates at the beginning and end of the compound plate stack.
# Potency means the concentration at half of the fitted maximal effect.
SMILES,"activity, negative = inhibition",Potency
Cn1cnc([N+](=O)[O-])c1Sc1ncnc2nc[nH]c12,-3.77%,–
CCc1ccc(CCOc2ccc(CC3SC(=O)NC3=O)cc2)nc1 (stereo not given),-0.396%,–
Cc1cn[nH]c1,-8.68%,–
Cc1oncc1C(=O)Nc1ccc(C(F)(F)F)cc1,-3.42% [at 12.8 µM],–
Nc1nc2c(ncn2COCCO)c(=O)[nH]1,-3.47% [at 12.8 µM],–
NCCCC(N)(C(=O)O)C(F)F (stereo not given),5.23%,–
CCOC(=O)C1=C[C@@]2(CC)CCCN3CCc4c(n1c1ccccc41)[C@H]32,–,15.1 µM (active)
Clc1cccc(Cl)c1NC1=NCCN1,6.08%,–
CC(C)C[C@H](NC(=O)[C@@H](O)[C@H](N)Cc1ccccc1)C(=O)O,–,6.01 µM (active)
Cc1[nH]c(=O)c(C#N)cc1-c1ccc2nccn2c1,0.966%,–
O=C1CCC(N2C(=O)c3ccccc3C2=O)C(=O)N1 (stereo not given),4.13%,–
NC[C@H](O)c1ccc(O)c(O)c1,-5.53%,–
O=C1CCc2cc(OCCCCc3nnnn3C3CCCCC3)ccc2N1,3.58%,–
CC(C)NCC(O)COc1ccc(COCCOC(C)C)cc1 (stereo not given),-1.74%,–
Oc1ccc(C2CNCCc3c2cc(O)c(O)c3Cl)cc1 (stereo not given),1.7%,–
N#Cc1ccc(C(c2ccc(C#N)cc2)n2cncn2)cc1,-1.93% [at 12.8 µM],–
N=c1nc(N2CCCCC2)cc(N)n1O,2.97%,–
O=c1[nH]cnc2[nH]ncc12,3.38%,–
Cc1ccccc1C(OCCN(C)C)c1ccccc1 (stereo not given),–,13.5 µM (active)
Cc1[nH]c(=O)c(C#N)cc1-c1ccncc1,2.83%,–

SMILES,"activity, negative = inhibition",Potency
Clc1ccc(Nc2nnc(Cc3ccncc3)c3ccccc23)cc1,-3.3%,–
CCOC(=O)C1=C[C@]2(CC)CCCN3CCc4c(n1c1ccccc41)[C@@H]32,–,16.9 µM (active)
NC(=O)c1cnccn1,1.02%,–
O=NN(CCCl)C(=O)NCCCl,-18.3%,–
CCCc1nc2c(C)cc(-c3nc4ccccc4n3C)cc2n1Cc1ccc(-c2ccccc2C(=O)O)cc1,-15.5%,–
CC(C[N+](C)(C)C)OC(N)=O (stereo not given),5.23%,–
CNC[C@H](O)c1cccc(O)c1,-2.74%,–
COc1ccc2nc(S(=O)Cc3ncc(C)c(OC)c3C)[nH]c2c1 (stereo not given),-11.9%,–
Cc1ccc(N(CC2=NCCN2)c2cccc(O)c2)cc1,-3.42%,–
C1COC(NC(C2CC2)C2CC2)=N1,0.862%,–
CN1CCN(CCCN2c3ccccc3Sc3ccc(C(F)(F)F)cc32)CC1,–,15.1 µM (active)
CCCc1nn(C)c2c(=O)[nH]c(-c3cc(S(=O)(=O)N4CCN(C)CC4)ccc3OCC)nc12,-1.84%,–
NCCc1ccc(O)c(O)c1,-8.2%,–
Nc1nc2ccc(OC(F)(F)F)cc2s1,-2.4%,–
NC(N)=NC(=O)c1nc(Cl)c(N)nc1N,–,19 µM (active)
CC(c1cc2ccccc2s1)N(O)C(N)=O (stereo not given),-2.21%,–
NNCCc1ccccc1,-4.97% [at 12.8 µM],–
O=c1n(CCCN2CCN(c3cccc(Cl)c3)CC2)nc2ccccn12,-7.87% [at 12.8 µM],–
N[C@@H]1CONC1=O,1.53%,–
Nc1ccc(S(=O)(=O)Nc2ccnn2-c2ccccc2)cc1,1.88% [at 12.8 µM],–
